Source: publication PMC12864922, “TDP-43 directly inhibits mRNA accumulation in neurites through modulation of mRNA stability”
The full ranking holds about 9,900 sequences; the median of “r (bound/input frequency ratio)” is about 0.7, and the highest 2% start at about 6.5. Only a selection was taken, and the highest values are over-represented in it overall.

B1: ENSMUSG00000061578.1482|Ksr2 (ssRNA)
RNA: GGGAGUUCUACAGUCCGACGAUCGCUUCGAUAUCCGCAUGCUAGAUGGGUAGGUGGGUGGAUGCAUAGGCAAGUAGAUGAAUGAAUAUGUGGGUAGAAGGGUGAGUGGGUGGAUGAAUGGAUGGAUAGGUUGGUAGGUUAAUGUAUUCGUGGAUGGGUGAAUGGAUGGAUGGAUAGAUAGAUGGGAAGGUGGAUGGACAGAUGGAUGGAUGGAUAGAUAGAUGGACAGGUGGUUGGUGGAUAAAUGAGUGAAUGAUUAUGUUGAUAGAUAUGUGGGUAGGCUGAAUGGGUGAAUGGAUAGAUCCUCUUGCGGUCGCACUAGUGUGGAAUUCUCGGGUGUCAAGG
B2: ENSMUSG00000061578.1481|Ksr2 (ssRNA)
RNA: GGGAGUUCUACAGUCCGACGAUCGCUUCGAUAUCCGCAUGCUAUGAAUGGAUGGGUAGGUGGGUGGAUGCAUAGGCAAGUAGAUGAAUGAAUAUGUGGGUAGAAGGGUGAGUGGGUGGAUGAAUGGAUGGAUAGGUUGGUAGGUUAAUGUAUUCGUGGAUGGGUGAAUGGAUGGAUGGAUAGAUAGAUGGGAAGGUGGAUGGACAGAUGGAUGGAUGGAUAGAUAGAUGGACAGGUGGUUGGUGGAUAAAUGAGUGAAUGAUUAUGUUGAUAGAUAUGUGGGUAGGCUGAAUGGGUGAAUGGACUCUUGCGGUCGCACUAGUGUGGAAUUCUCGGGUGUCAAGG
B3: ENSMUSG00000061578.1484|Ksr2 (ssRNA)
RNA: GGGAGUUCUACAGUCCGACGAUCGCUUCGAUAUCCGCAUGCUAGGUGGAUGCAUAGGCAAGUAGAUGAAUGAAUAUGUGGGUAGAAGGGUGAGUGGGUGGAUGAAUGGAUGGAUAGGUUGGUAGGUUAAUGUAUUCGUGGAUGGGUGAAUGGAUGGAUGGAUAGAUAGAUGGGAAGGUGGAUGGACAGAUGGAUGGAUGGAUAGAUAGAUGGACAGGUGGUUGGUGGAUAAAUGAGUGAAUGAUUAUGUUGAUAGAUAUGUGGGUAGGCUGAAUGGGUGAAUGGAUAGAUCGAUGACUGGAUGCUCUUGCGGUCGCACUAGUGUGGAAUUCUCGGGUGUCAAGG
B4: ENSMUSG00000061578.1478|Ksr2 (ssRNA)
RNA: GGGAGUUCUACAGUCCGACGAUCGCUUCGAUAUCCGCAUGCUAGAUUUGUGAAUGAAUGGAUGAAUGGAUGGGUAGGUGGGUGGAUGCAUAGGCAAGUAGAUGAAUGAAUAUGUGGGUAGAAGGGUGAGUGGGUGGAUGAAUGGAUGGAUAGGUUGGUAGGUUAAUGUAUUCGUGGAUGGGUGAAUGGAUGGAUGGAUAGAUAGAUGGGAAGGUGGAUGGACAGAUGGAUGGAUGGAUAGAUAGAUGGACAGGUGGUUGGUGGAUAAAUGAGUGAAUGAUUAUGUUGAUAGAUAUGUGGGUAGCUCUUGCGGUCGCACUAGUGUGGAAUUCUCGGGUGUCAAGG
B5: ENSMUSG00000061578.1480|Ksr2 (ssRNA)
RNA: GGGAGUUCUACAGUCCGACGAUCGCUUCGAUAUCCGCAUGCUAAAUGGAUGAAUGGAUGGGUAGGUGGGUGGAUGCAUAGGCAAGUAGAUGAAUGAAUAUGUGGGUAGAAGGGUGAGUGGGUGGAUGAAUGGAUGGAUAGGUUGGUAGGUUAAUGUAUUCGUGGAUGGGUGAAUGGAUGGAUGGAUAGAUAGAUGGGAAGGUGGAUGGACAGAUGGAUGGAUGGAUAGAUAGAUGGACAGGUGGUUGGUGGAUAAAUGAGUGAAUGAUUAUGUUGAUAGAUAUGUGGGUAGGCUGAAUGGGUGCUCUUGCGGUCGCACUAGUGUGGAAUUCUCGGGUGUCAAGG
B6: ENSMUSG00000061578.1483|Ksr2 (ssRNA)
RNA: GGGAGUUCUACAGUCCGACGAUCGCUUCGAUAUCCGCAUGCUAUAGGUGGGUGGAUGCAUAGGCAAGUAGAUGAAUGAAUAUGUGGGUAGAAGGGUGAGUGGGUGGAUGAAUGGAUGGAUAGGUUGGUAGGUUAAUGUAUUCGUGGAUGGGUGAAUGGAUGGAUGGAUAGAUAGAUGGGAAGGUGGAUGGACAGAUGGAUGGAUGGAUAGAUAGAUGGACAGGUGGUUGGUGGAUAAAUGAGUGAAUGAUUAUGUUGAUAGAUAUGUGGGUAGGCUGAAUGGGUGAAUGGAUAGAUCGAUGACCUCUUGCGGUCGCACUAGUGUGGAAUUCUCGGGUGUCAAGG
B7: ENSMUSG00000061578.1486|Ksr2 (ssRNA)
RNA: GGGAGUUCUACAGUCCGACGAUCGCUUCGAUAUCCGCAUGCUAGGCAAGUAGAUGAAUGAAUAUGUGGGUAGAAGGGUGAGUGGGUGGAUGAAUGGAUGGAUAGGUUGGUAGGUUAAUGUAUUCGUGGAUGGGUGAAUGGAUGGAUGGAUAGAUAGAUGGGAAGGUGGAUGGACAGAUGGAUGGAUGGAUAGAUAGAUGGACAGGUGGUUGGUGGAUAAAUGAGUGAAUGAUUAUGUUGAUAGAUAUGUGGGUAGGCUGAAUGGGUGAAUGGAUAGAUCGAUGACUGGAUGGAGGGUGGGUGACUCUUGCGGUCGCACUAGUGUGGAAUUCUCGGGUGUCAAGG
B8: ENSMUSG00000061578.1485|Ksr2 (ssRNA)
RNA: GGGAGUUCUACAGUCCGACGAUCGCUUCGAUAUCCGCAUGCUAUGCAUAGGCAAGUAGAUGAAUGAAUAUGUGGGUAGAAGGGUGAGUGGGUGGAUGAAUGGAUGGAUAGGUUGGUAGGUUAAUGUAUUCGUGGAUGGGUGAAUGGAUGGAUGGAUAGAUAGAUGGGAAGGUGGAUGGACAGAUGGAUGGAUGGAUAGAUAGAUGGACAGGUGGUUGGUGGAUAAAUGAGUGAAUGAUUAUGUUGAUAGAUAUGUGGGUAGGCUGAAUGGGUGAAUGGAUAGAUCGAUGACUGGAUGGAGGGUCUCUUGCGGUCGCACUAGUGUGGAAUUCUCGGGUGUCAAGG
B9: ENSMUSG00000061578.1479|Ksr2 (ssRNA)
RNA: GGGAGUUCUACAGUCCGACGAUCGCUUCGAUAUCCGCAUGCUAUGAAUGAAUGGAUGAAUGGAUGGGUAGGUGGGUGGAUGCAUAGGCAAGUAGAUGAAUGAAUAUGUGGGUAGAAGGGUGAGUGGGUGGAUGAAUGGAUGGAUAGGUUGGUAGGUUAAUGUAUUCGUGGAUGGGUGAAUGGAUGGAUGGAUAGAUAGAUGGGAAGGUGGAUGGACAGAUGGAUGGAUGGAUAGAUAGAUGGACAGGUGGUUGGUGGAUAAAUGAGUGAAUGAUUAUGUUGAUAGAUAUGUGGGUAGGCUGAACUCUUGCGGUCGCACUAGUGUGGAAUUCUCGGGUGUCAAGG
B10: ENSMUSG00000028439.39|Fam219a|34:40 (ssRNA)
RNA: GGGAGUUCUACAGUCCGACGAUCGCUUCGAUAUCCGCAUGCUACAUUGCUUCCUCCUAUGGUAGGACGUGUACCUCACACACAUCAAGGAGCCGGAGAAACCAAAACCGGGUCUGUCUCCAGCCCCGGGGCUGAGGAGGGGUGGGCACUGUUUGUUCGGUUACUUGGGGGGAACCACACCCAAGCACCCUGCCACCUCUCCUAUAGCUGCAGUCAGGGGGGCAGCACUGAAGGCCAGGAGGCCAAAUGUAAGCGUUGGGUGAAGGGAUCACAGGGCCGGAAGGUUGGCCCCAGCCAGUGAAGCCUCUUGCGGUCGCACUAGUGUGGAAUUCUCGGGUGUCAAGG
B11: ENSMUSG00000043670.69|Diras1|133:138 (ssRNA)
RNA: GGGAGUUCUACAGUCCGACGAUCGCUUCGAUAUCCGCAUGCUACCAUUCUAUCUGCACCCCACAACCACACACUGGAGGUUUGAUCCCUGUGGAUCUGAAAACAGGGACCUGGCUAAGGAACUGCUCAUCCCAGUCAGGCCCAGAGAGGUUACCUUGCCUCUCCAUCUCUGUCCCACACACCCCAGCCAUGCCCACUGUCCCUGUCCCUCACAUUCUAUCACUGUGACCUCUGGGGAGUGCCCAUUGACCUCAUCUUCCUUCACUAAUAUCUUAUUUCUUUCACCUGAUCCUGUCCUUUCCCCCUCUUGCGGUCGCACUAGUGUGGAAUUCUCGGGUGUCAAGG
B12: ENSMUSG00000028439.112|Fam219a (ssRNA)
RNA: GGGAGUUCUACAGUCCGACGAUCGCUUCGAUAUCCGCAUGCUACAAAGGGAUACUGUCUCUCCAUUAGAUAACUCCUUCCACUGUCUCCCUCCCCCGCUUUCUUACUUUCUGAGGGUUGGGAAGGUAAGAUGGGCCUUAGAGAGAAGCCAGGUUUGGGGAUGGUAUGACCUGUUCUCACCGGUCUCUAACCAGUGCAUCUGUCUCUCUGCCUCAUCCCCACACCGCCCUGCCACCCCCAGUCUUCUGUCUAUUGGUUCCAGGCUGGAAGCAAGAGAUAAGGCUGGCCUCCUGUGCCCCAUUGCCUCUUGCGGUCGCACUAGUGUGGAAUUCUCGGGUGUCAAGG
B13: ENSMUSG00000032194.3|Kank2 (ssRNA)
RNA: GGGAGUUCUACAGUCCGACGAUCGCUUCGAUAUCCGCAUGCUAUCAGACUACGAGAGUCCGGCUUCGUCUUCAGCCGAGGAGUGAAUACAGGGAGGAGCCAGUGAGUCCCCCAGGACCCACCAGCCACAAGCCACGCAUCAAACCGUCCCUCCUCCAUCCCUCUGUCCCAUUCUGCCUCGGCAUUCCUCAGCCCCUGAACUUCCCUGAGGGAGCCCUGACAUCUACCAGGCUCAAGCUCCUGGAAGCCUUUCCCAGCACCCUGGGUUCAAAGCCAGAAAGCCAAGCUACAUUCUCCUCCCAGUCUCUUGCGGUCGCACUAGUGUGGAAUUCUCGGGUGUCAAGG

What follows are binders tested against TDP-43 (Homo sapiens, UniProt Q13148 1-414) (assay: RNA Bind-n-Seq with designed 260-mer pool; 25 mM Tris-HCl, 150 mM KCl, 3 mM MgCl2, BSA (printed 500 mg/mL), 20 units/mL SUPERase IN; pH not stated; 500 nM RNA pool, 1 h, 4 C; TDP-43 5, 50, 500 nM; high values mean tight binding). Settings: protein: recombinant; tags: SBP (GST cleaved off with PreScission; pGEX-GST-SBP).
Chain of TDP-43 (Q13148 whole entry): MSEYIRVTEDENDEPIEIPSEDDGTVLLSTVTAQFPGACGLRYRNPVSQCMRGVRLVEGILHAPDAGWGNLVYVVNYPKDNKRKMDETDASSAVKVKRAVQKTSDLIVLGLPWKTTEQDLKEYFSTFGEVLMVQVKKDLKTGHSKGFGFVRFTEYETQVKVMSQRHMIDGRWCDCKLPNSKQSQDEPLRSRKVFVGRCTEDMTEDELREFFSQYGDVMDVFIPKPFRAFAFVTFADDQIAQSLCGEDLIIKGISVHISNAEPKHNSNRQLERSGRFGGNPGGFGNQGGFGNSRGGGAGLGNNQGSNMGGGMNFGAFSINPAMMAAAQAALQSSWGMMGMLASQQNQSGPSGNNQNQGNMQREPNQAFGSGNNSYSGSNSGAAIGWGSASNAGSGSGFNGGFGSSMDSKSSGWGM
In short: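 For each oligo, R gives binding as its mapped-read-normalized abundance after pulldown divided by its abundance in input. Bead-captured SBP-tagged TDP-43 (5, 50 or 500 nM) was incubated with 500 nM of an in vitro-transcribed 260-nt 3′ UTR oligo pool for 1 h at 4 °C in 25 mM Tris-HCl, 150 mM KCl, 3 mM MgCl2, BSA and SUPERase IN on streptavidin beads. Washed, biotin-eluted RNA was reverse transcribed, PCR-amplified and sequenced.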

**Q.** With B1 as the binder, how does the binding signal read?
**A.** Its binding signal is 7 R (bound/input frequency ratio).

**Q.** For B2, which binding signal is on record?
**A.** The binding signal was 5.98 R (bound/input frequency ratio).

**Q.** For B3, which binding signal is on record?
**A.** The binding signal was 6.89 R (bound/input frequency ratio).

**Q.** B4 was tested. Which binding signal did it give?
**A.** Its binding signal is 4.77 R (bound/input frequency ratio).

**Q.** Which binding signal does the source give for B5 here?
**A.** Its binding signal is 7.65 R (bound/input frequency ratio).

**Q.** For B6, which binding signal is on record?
**A.** Its binding signal is 4.53 R (bound/input frequency ratio).

**Q.** For B7, which binding signal is on record?
**A.** The binding signal was 5.39 R (bound/input frequency ratio).

**Q.** B8 was tested. Which binding signal did it give?
**A.** Its binding signal is 5.62 R (bound/input frequency ratio).

**Q.** With B9 as the binder, how does the binding signal read?
**A.** Its binding signal is 5.48 R (bound/input frequency ratio).

**Q.** For B10, which binding signal is on record?
**A.** Its binding signal is 1.29 R (bound/input frequency ratio).

**Q.** For B11, which binding signal is on record?
**A.** The binding signal was 2.03 R (bound/input frequency ratio).

**Q.** How did the binding signal turn out when B12 was run?
**A.** Its binding signal is 0.71 R (bound/input frequency ratio).

**Q.** With B13 as the binder, how does the binding signal read?
**A.** Its binding signal is 1.4 R (bound/input frequency ratio).
